BoNT-A LC inh2 = BoNT A light chain protease inhibition. actives 0.17% (n = 360,000). inhibition, % at 10 µM. multiplex microsphere protease substrate cleavage, flow cytometry; further: plate controls were buffer without enzyme for full effect and enzyme alone for no effect
BoNT-F LC inh = blocks Botulinum neurotoxin F light chain protease; Multiplex microsphere protease cleavage assay, flow cytometry; inhibition, % at 10 µM; actives 0.22% (n = 360,000); in the data active means inhibition above about 35%, passing the limit was not always enough; inconclusive means no clear call, values can overlap the other calls; further: plate controls were buffer without enzyme for full effect and enzyme alone for no effect
Autofluor counter = flagged as autofluorescent in microsphere protease counterscreen. compound autofluorescence counterscreen, microsphere flow cytometry; hits give high values. actives 3.1% (n = 360,000). AID 624483. fluorescence intensity (no concentration beside the values); in the data active means fluorescence intensity above about 16000; inconclusive means no clear call, values can overlap the other calls
Anthrax LF inh2 = blocks Bacillus anthracis lethal factor protease; P15917; inhibition, % at 10 µM; actives 0.12% (n = 360,000); multiplex microsphere protease cleavage assay, LF; further: plate controls were buffer without enzyme for full effect and enzyme alone for no effect
Target sequence (P15917 whole entry, looked up): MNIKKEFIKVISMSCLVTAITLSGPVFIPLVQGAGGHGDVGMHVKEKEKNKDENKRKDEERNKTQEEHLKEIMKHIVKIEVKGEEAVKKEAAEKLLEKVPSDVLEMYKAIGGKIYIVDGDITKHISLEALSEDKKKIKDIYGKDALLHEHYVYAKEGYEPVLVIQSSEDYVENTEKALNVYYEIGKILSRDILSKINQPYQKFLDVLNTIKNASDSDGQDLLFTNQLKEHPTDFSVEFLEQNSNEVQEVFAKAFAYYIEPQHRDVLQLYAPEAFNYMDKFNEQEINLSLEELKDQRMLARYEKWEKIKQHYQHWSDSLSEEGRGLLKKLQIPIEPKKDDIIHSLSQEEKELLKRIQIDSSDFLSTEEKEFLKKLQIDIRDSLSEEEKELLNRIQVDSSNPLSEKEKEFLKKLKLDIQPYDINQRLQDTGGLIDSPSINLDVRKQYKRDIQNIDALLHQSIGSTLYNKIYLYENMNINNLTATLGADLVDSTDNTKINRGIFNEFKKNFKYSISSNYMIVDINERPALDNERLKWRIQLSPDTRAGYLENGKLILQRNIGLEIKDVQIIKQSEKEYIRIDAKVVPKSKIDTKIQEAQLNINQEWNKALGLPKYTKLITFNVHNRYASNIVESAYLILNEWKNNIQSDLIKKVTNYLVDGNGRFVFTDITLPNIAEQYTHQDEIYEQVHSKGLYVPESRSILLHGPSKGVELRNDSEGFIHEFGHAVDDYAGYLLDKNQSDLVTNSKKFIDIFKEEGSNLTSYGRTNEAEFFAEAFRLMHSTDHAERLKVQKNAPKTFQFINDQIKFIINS
* hit, by the source's call; u = inconclusive. The list is not random: actives were taken first. Their share in the collection is about 3.5%. Unless noted, no stated cut-off is given here; in the data, active means inhibition above about 30%; inconclusive means no clear call, values can overlap the other calls; inactive means below that.

SMILES	BoNT-A LC inh2	BoNT-F LC inh	Autofluor counter	Anthrax LF inh2
C1CCN(c2nc3nonc3nc2N2CCCCC2)CC1	-3	-4	24347*	-4
CCOC(=O)c1sc(NC(=O)CSc2nnc(Cc3ccccc3)o2)c(C(=O)OCC)c1C	-1	-3	23789*	-4
O=C(O)C1CCCCC1C(=O)NCCc1ccccc1 (configuration not stated)	1	1	15725	-11
COCOc1cccc(CN2CCC2(C)C(=O)Nc2ccc(OC)c(OC)c2)c1 (configuration not stated)	0	-4	3860	0
Cc1ccc(S(=O)(=O)CCC(=O)OCC(=O)N2CC(=O)Nc3ccccc32)cc1	-1	-3	22432*	-6
O=C(NNc1ccccn1)C(=O)NNS(=O)(=O)c1ccc(Cl)cc1	-1	0	23954*	0
c1coc(CN(Cc2ccco2)c2ncnc3c2oc2ccccc23)c1	1	-1	19845*	-3
CC(C)C[C@@H]1Cc2[nH][nH]c(=O)c2[C@H](C)O1	1	3	4355	-6
COc1ccc(NC(=O)N2CCN(S(C)(=O)=O)CC2)cc1OC	-1	-2	22966*	-1
O=C(NCC(F)(F)F)c1csc([C@@H]2O[C@H](CO)[C@H](O)[C@H](O)[C@H]2O)n1	-1	-11	4313	-11
Cc1cc(C)n(-c2nc3ccccc3nc2N2CCCC2)n1	3	4	19617*	1
CCOc1ccccc1NC(=O)CSc1nnc(-c2ccco2)n1Cc1ccco1	2	2	21394*	-12
Cc1cccc(N2C(=O)CC(N3CCN(c4cccc(C(F)(F)F)c4)CC3)C2=O)c1 (configuration not stated)	u	-2	20300*	0
O=C(NC(NC(=S)N1CCOCC1)C(Cl)(Cl)Cl)c1ccc(Cl)cc1 (configuration not stated)	-1	-8	2318	-2
Cc1sc2nc3c4ccccc4c(NCc4ccco4)nn3c(=O)c2c1C	6	2	3287	12
COc1ccccc1CNC(=O)c1ccccc1N(C)S(C)(=O)=O	2	2	19853*	0
Cc1cc(NC(=O)CSc2nc3ccccc3n2CC(=O)N2CC(C)CC(C)C2)no1 (configuration not stated)	u	-1	23778*	-2
Cc1c(NC(=O)CN2CCCc3ccccc32)c(=O)n(-c2ccccc2)n1C	u	-3	22099*	-2
CCN(CC)CCN1C(=O)c2oc3ccc(F)cc3c(=O)c2C1c1ccncc1 (configuration not stated)	-1	-10	5086	-13
CC(C)OCCCn1c(=N)c(C(N)=S)cc2c(=O)n3ccccc3nc21	35*	-56	5395	-52
O=c1c2ccccc2nnn1CSc1nnc(COc2ccc(Cl)cc2)n1Cc1ccco1	u	-4	22380*	-4
C=C1CCCC2OC(CC3=CC4/C(C)=C/CC(C)CC(/C=C(\C)C(O)C5CC(O)C(O)C(CCC(O)/C=C/C(C)=C/CCC6=NCCC(C3)C64C)O5)OC(=O)CC3OC(C(O)C1)C(O)C3O)CC(O)C2O (configuration not stated)	0	4	5123	0
Cc1cc(NC(=O)CSc2nnc(-c3ccco3)n2Cc2ccco2)no1	1	3	19201*	-10
CC(C)C(=O)Nc1ccc(-c2nnc(-c3ccccc3)o2)cc1	2	-15	2842	-21
COc1ccc(CCNC(=O)C2CCCN(S(=O)(=O)c3cc(C)ccc3OC)C2)cc1OC (configuration not stated)	-1	0	5352	-2
SMILES	BoNT-A LC inh2	BoNT-F LC inh	Autofluor counter	Anthrax LF inh2
CCOC(=O)C(Cc1c(F)cccc1F)(NC(C)=O)C(=O)OCC	0	1	21936*	-5
CC(CNC(=O)C1CCCCC1C(=O)O)c1ccccc1 (configuration not stated)	1	2	22629*	-3
O=C(Nc1ccccc1)c1cc(-n2cnnc2)ccc1Cl	-3	-21	9299	-6
CCOC(=O)N1CCN(c2c(-c3ccccc3)c3cc(Cl)ccc3[nH]c2=O)CC1	0	9	7826	0
O=C(c1[nH]c(C(F)(F)F)nc1-c1ccccc1)N1CCN(C(=O)C2CCCO2)CC1 (configuration not stated)	0	7	5118	5
N/C(=N\OC(=O)/C=C/c1ccccc1Cl)c1ccncc1	0	-4	3271	5
Cc1nc(NCc2ccco2)c2c(C)c(C)sc2n1	-3	-6	16784*	-9
O=C1[C@H]2[C@@H](C(=O)N1c1cc(Cl)cc(Cl)c1)[C@]1(C(=O)Nc3ccccc31)N1CCC[C@@H]21	0	-1	20946*	-2
C=COCCNC(=O)C1CC(=O)N(c2ccc(C)cc2)C1 (configuration not stated)	-1	-7	24393*	-6
C=CCc1ccc(OCCOCCN(C)C)c(OC)c1	0	14	3818	-2
CCN1/C(=C/c2ccc3cc(C)cc(C)c3[n+]2CC)Sc2cc(C)ccc21	27	-97	8167	-89
CN(CC(=O)Nc1cccc(Cl)c1)S(=O)(=O)/C=C/c1ccccc1	-1	-10	4062	-3

Screens (PubChem BioAssay)
